According to PubChem BioAssay AID1159580 (chemical genetic matrix, 2015):
The campaign covered roughly 5,500 compounds. About 2,000 (36%) were called active. Inconclusive results (about 18%) are left out. Rule as the data show it: active = normalized growth mostly below about 0.91 (no sharp cut-off); inconclusive = no clear call, values can overlap the other calls; inactive = mostly above about 0.92. The list shows a part of the results.

Experiment: chemical genetic growth profiling, strain panel (AID 1159580);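 also: tested at 20 µM; growth read once vehicle control cultures reached saturation at 30 °C; 1 = growth at the plate median or of vehicle wells; lower values mean less growth of the strain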
Conditions: S. cerevisiae deletion strains, growth OD

Measured: normalized growth

Oc1ccc([C@H]2Oc3cc(O)cc(O)c3C[C@H]2O)cc1
inactive: locus YAL021C, strain ccr4, stronger effect = lower value 0.995 | locus YAL026C, strain drs2, stronger effect = lower value 0.991 | locus YAL030W, strain snc1, stronger effect = lower value 0.988 | locus YBL061C, strain skt5, stronger effect = lower value 0.98 | locus YBR009C, strain hhf1, stronger effect = lower value 1.02 | locus YBR023C, strain chs3, stronger effect = lower value 0.99 | locus YBR171W, strain sec66, stronger effect = lower value 0.969 | locus YBR231C, strain swc5, stronger effect = lower value 0.94 | locus YBR279W, strain paf1, stronger effect = lower value 0.999 | locus YCL011C, strain gbp2, stronger effect = lower value 1.01 | locus YCL016C, strain dcc1, stronger effect = lower value 1.01 | locus YCL069W, strain vba3, stronger effect = lower value 0.981 | locus YCR088W, strain abp1, stronger effect = lower value 0.987 | locus YDL005C, strain med2, stronger effect = lower value 0.988 | locus YDL040C, strain nat1, stronger effect = lower value 0.983 | locus YDR001C, strain nth1, stronger effect = lower value 0.987 | locus YDR069C, strain doa4, stronger effect = lower value 0.952 | locus YDR137W, strain rgp1, stronger effect = lower value 0.996 | locus YDR159W, strain sac3, stronger effect = lower value 0.939 | locus YDR195W, strain ref2 0.933 | locus YDR297W, strain sur2, stronger effect = lower value 0.984 | locus YDR334W, strain swr1, stronger effect = lower value 0.976 | locus YDR335W, strain msn5, stronger effect = lower value 0.995 | locus YDR392W, strain spt3, stronger effect = lower value 0.929 | locus YEL003W, strain gim4, stronger effect = lower value 0.97 | locus YEL037C, strain rad23, stronger effect = lower value 0.982 | locus YEL061C, strain CIN8 (second series), stronger effect = lower value 0.979 | locus YER015W, strain faa2, stronger effect = lower value 0.998 | locus YER016W, strain bim1, stronger effect = lower value 0.991 | locus YER111C, strain swi4, stronger effect = lower value 0.967 | locus YER155C, strain BEM2 (second series), stronger effect = lower value 0.948 | locus YFR010W, strain ubp6, stronger effect = lower value 0.971 | locus YGL167C, strain pmr1, stronger effect = lower value 0.986 | locus YGL173C, strain kem1, stronger effect = lower value 0.977 | locus YGL227W, strain vid30, stronger effect = lower value 0.987 | locus YGL240W, strain doc1, stronger effect = lower value 0.969 | locus YGL253W, strain hxk2, stronger effect = lower value 0.956 | locus YHR013C, strain ard1, stronger effect = lower value 1.01 | locus YHR027C, strain rpn1, stronger effect = lower value 0.979 | locus YHR030C, strain SLT2, stronger effect = lower value 0.983 | locus YHR079C, strain IRE1, stronger effect = lower value 0.981 | locus YHR142W, strain chs7, stronger effect = lower value 0.993 | locus YJL092W, strain hpr5, stronger effect = lower value 0.983 | locus YJL095W, strain BCK1 (second series), stronger effect = lower value 0.977 | locus YJL095W, strain BCK1, stronger effect = lower value 0.97 | locus YJL115W, strain asf1, stronger effect = lower value 0.976 | locus YJL129C, strain trk1, stronger effect = lower value 0.978 | locus YJL154C, strain vps35, stronger effect = lower value 0.984 | locus YJL164C, strain tpk1, stronger effect = lower value 1 | locus YJL166W, strain qcr8, stronger effect = lower value 0.998 | locus YJR066W, strain TOR1, stronger effect = lower value 0.947 | locus YKL160W, strain elf1, stronger effect = lower value 1.02 | locus YKR026C, strain gcn3, stronger effect = lower value 0.968 | locus YKR091W, strain srl3, stronger effect = lower value 0.992 | locus YLL001W, strain dnm1, stronger effect = lower value 0.956 | locus YLL026W, stronger effect = lower value 0.993 | locus YLL041C, strain sdh2, stronger effect = lower value 0.983 | locus YLR027C, strain aat2, stronger effect = lower value 0.976 | locus YLR113W, strain HOG1, stronger effect = lower value 0.977 | locus YLR221C, strain rsa3, stronger effect = lower value 0.964 | locus YLR258W, strain gsy2, stronger effect = lower value 0.999 | locus YLR262C, strain YPT6 (second series), stronger effect = lower value 1 | locus YLR320W, strain mms22, stronger effect = lower value 0.982 | locus YLR342W, strain FKS1, stronger effect = lower value 0.99 | locus YLR357W, strain rsc2, stronger effect = lower value 0.949 | locus YLR370C, strain arc18, stronger effect = lower value 0.977 | locus YLR384C, strain iki3, stronger effect = lower value 0.991 | locus YML120C, strain ndi1, stronger effect = lower value 1 | locus YMR058W, strain fet3, stronger effect = lower value 0.985 | locus YMR125W, strain sto1, stronger effect = lower value 0.99 | locus YMR129W, stronger effect = lower value 0.989 | locus YMR205C, strain PFK2, stronger effect = lower value 1 | locus YMR231W, strain pep5, stronger effect = lower value 0.976 | locus YNL071W, strain lat1, stronger effect = lower value 1 | locus YNL183C, strain NPR1, stronger effect = lower value 0.956 | locus YNL209W, strain ssb2, stronger effect = lower value 1.01 | locus YNL248C, strain rpa49, stronger effect = lower value 0.956 | locus YNL322C, strain KRE1 (second series), stronger effect = lower value 0.995 | locus YNR049C, strain mso1, stronger effect = lower value 0.987 | locus YOR001W, strain rrp6, stronger effect = lower value 0.947 | locus YOR070C, strain gyp1, stronger effect = lower value 0.99 | locus YOR080W, strain dia2, stronger effect = lower value 0.974 | locus YOR083W, strain WHI5, stronger effect = lower value 1.01 | locus YOR106W, strain vam3, stronger effect = lower value 1.02 | locus YOR231W, strain MKK1, stronger effect = lower value 0.978 | locus YOR265W, strain rbl2, stronger effect = lower value 0.981 | locus YOR270C, strain vph1, stronger effect = lower value 0.958 | locus YOR290C, strain snf2, stronger effect = lower value 1.03 | locus YPL051W, strain arl3, stronger effect = lower value 0.954 | locus YPL078C, strain atp4, stronger effect = lower value 1.01 | locus YPL106C, strain sse1, stronger effect = lower value 0.982 | locus YPL240C, strain hsp82, stronger effect = lower value 0.989 | locus YPL256C, strain CLN2, stronger effect = lower value 0.967
